# Measurements as given in PubChem BioAssay (EPA / NIEHS).
# Results filed as inconclusive are left out. Activity calls are given as the source filed them. The calls were made as follows, unless noted: active = hit-call score of the fitted dose curve at least 0.9, where 1 is the maximum; inactive = score below 0.9.
# Assays:
# [1] = ATG_NF_kB_CIS: Attagene CIS-FACTORIAL HepG2 Assay for human Nuclear Factor Kappa B (NF-kB) (AID 2282991); details: HepG2 Attagene cis-factorial NF-kB reporter mRNA; actives raise or lower the signal
# Summary of the method: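 Multiplexed cis-reporter assay in transiently transfected HepG2. 24 h treatment; RNA isolated, RT-PCR, labelled fragments resolved by CE. DMSO baseline.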
# [2] = ATG_NRF2_ARE_CIS: Attagene CIS-FACTORIAL HepG2 Assay for human Nuclear Factor Erythroid 2 Related Factor 2 (NFR2) response to Antioxidant Response Elements (ARE) (AID 2282992); details: HepG2 Attagene ARE/NRF2 reporter, transcription factor activity; actives raise or lower the signal
# Summary of the method: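 Endogenous transcription factor activity read out as reporter transcript levels (RT-PCR plus capillary electrophoresis, fluorescence) in transiently transfected HepG2 cells. Measured at 24 h after dosing; gain or loss of signal fitted versus DMSO.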
# [3] = ATG_Oct_MLP_CIS: Attagene CIS-FACTORIAL HepG2 Assay for human Octamer-Binding Transcription Factor (Oct) (AID 2282993); details: HepG2 Attagene cis-factorial Oct reporter, mRNA; actives raise or lower the signal
# Summary of the method: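 HepG2 cells transiently transfected with cis-element-driven reporter transcription units (endogenous TF activity); 24 h compound exposure. Reporter mRNA quantified by RT-PCR, 6-FAM labelling, HpaI digestion and capillary electrophoresis; bidirectional fit versus DMSO baseline.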
# [4] = biological target: Cellular tumor antigen p53 (Homo sapiens) (UniProt P04637); experiment: ATG_p53_CIS: Attagene CIS-FACTORIAL HepG2 Assay for human p53 Transcription Factor (AID 2282994); details: HepG2 p53 cis-element reporter, Attagene mRNA; actives raise or lower the signal
# Summary of the method: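 Endogenous p53 activity read in transiently transfected HepG2 from a cis-element-driven reporter transcript after 24 h exposure. RNA reverse-transcribed, PCR-amplified, fluorescently labelled and sized by capillary electrophoresis; gain or loss fitted against DMSO baseline.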
# [5] = BSK_3C_TissueFactor: BioMAP Diversity Plus: 3C Assay for Tissue Factor Biomarker Activity (AID 2282997); details: BioMAP 3C HUVEC, tissue factor biomarker readout; actives raise or lower the signal
# Summary of the method: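 Readout: Tissue Factor ELISA. Cells: human primary umbilical vein endothelium. Time: 24 h after dosing. Analysis: bidirectional fit, DMSO baseline.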
# [6] = BSK_3C_uPAR: BioMAP Diversity Plus: 3C Assay for Urokinase-type plasminogen activator receptor (uPAR) Biomarker Activity (AID 2282998); details: BioMAP 3C HUVEC, uPAR biomarker ELISA; actives raise or lower the signal
# Summary of the method: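 Primary human umbilical vein endothelial cells, 3C system; surface uPAR measured by ELISA 24 h after dosing. Cytotoxicity via SRB total protein in parallel cultures; bidirectional fit against DMSO.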
# [7] = BSK_4H_Eotaxin3: BioMAP Diversity Plus: 4H Assay for Eotaxin 3 Biomarker Activity (AID 2283000); details: primary human endothelial cells (HUVEC); actives raise or lower the signal;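 as to outcome: CCL26 protein level quantified by ELISA in parallel with SRB cytotoxicity check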
# Summary of the method: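 HUVEC, 24 h post-dose, ELISA for Eotaxin-3/CCL26. Gain or loss of signal fitted bidirectionally vs DMSO baseline.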
# [8] = biological target: human Peroxisome Proliferator-activated Receptor alpha (PPARa), PPARA (gene 5465) (UniProt Q07869); experiment: ATG_PPARa_TRANS: Attagene TRANS-FACTORIAL HepG2 Assay for human Peroxisome Proliferator-activated Receptor alpha (PPARa) (AID 2283001; active = hit-call score of the fitted dose curve at least 0.9, where 1 is the maximum;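 as to AC50: potency for gain of reporter signal over DMSO so agonist or activator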)
# Summary of the method: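 Exposure: 24 h, transiently transfected HepG2 cells. Endpoint: GAL4-UAS reporter mRNA, RT-PCR with capillary electrophoresis fluorescence. Baseline: DMSO; increases fitted.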
# [9] = biological target: human Peroxisome Proliferator-activated Receptor delta (PPARd), PPARD (gene 5467) (UniProt Q03181); experiment: ATG_PPARd_TRANS: Attagene TRANS-FACTORIAL HepG2 Assay for human Peroxisome Proliferator-activated Receptor delta (PPARd) (AID 2283002; active = hit-call score of the fitted dose curve at least 0.9, where 1 is the maximum)
# Summary of the method: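 Measured quantity: GAL4-UAS reporter transcript induction in HepG2 after 24 h chemical dosing, with NR-Gal4 chimeras supplied by transient transfection. Detection by RT-PCR and capillary electrophoresis; upward fit against DMSO.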
# [10] = read-out: Intercellular Adhesion Molecule 1 (ICAM1), ICAM1 (gene 3383); experiment: BSK_3C_ICAM1: BioMAP Diversity Plus: 3C Assay for Intercellular Adhesion Molecule 1 (ICAM1) Biomarker Activity (AID 2283003); details: primary human endothelial cells (HUVEC); actives raise or lower the signal
# Summary of the method: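 ELISA read-out of ICAM-1; HUVEC (primary human), 3C system, 24 h post-dosing; bidirectional fit vs DMSO baseline.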
# [11] = BSK_3C_Proliferation: Cell Proliferation Assessment in the BioMAP Diversity Plus: 3C Assay (AID 2283006); details: primary human endothelial cells (HUVEC);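 as to AC50: potency may reflect either rise or fall in cell number versus DMSO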
# Summary of the method: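 HUVEC, sub-confluent; 48 h chemical exposure; 10% TCA fix, 0.1% SRB stain, A560 total protein. Gain or loss of signal fitted both directions vs DMSO control.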
# [12] = biological target: Peroxisome proliferator-activated receptor gamma (Homo sapiens) (UniProt P37231); experiment: ATG_PPARg_TRANS: Attagene TRANS-FACTORIAL HepG2 Assay for human Peroxisome Proliferator-activated Receptor-gamma (PPARg) (AID 2283007; active = hit-call score of the fitted dose curve at least 0.9, where 1 is the maximum)
# Summary of the method: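 Human hepatoma HepG2, transient MRTU transfection, 24 h treatment. mRNA reporter signal by RT-PCR plus capillary electrophoresis, fluorescence detection; fitted for increase over DMSO negative control.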
# [13] = biological target: human Retinoic Acid Receptor gamma (RARg), RARG (gene 5916) (UniProt P13631); experiment: ATG_RARg_TRANS: Attagene TRANS-FACTORIAL HepG2 Assay for human Retinoic Acid Receptor gamma (RARg) (AID 2283009; active = hit-call score of the fitted dose curve at least 0.9, where 1 is the maximum)
# Summary of the method: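 Readout: reporter transcript levels via RT-PCR, 6-FAM primer-extension labelling, HpaI digestion and capillary electrophoresis. Cells: HepG2 carrying transfected RARg-GAL4 chimera plus UAS reporter set. Dosing 24 h; DMSO negative control.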
# [14] = biological target: Retinoic acid receptor RXR-alpha (Homo sapiens) (UniProt P19793); experiment: ATG_RXRa_TRANS: Attagene TRANS-FACTORIAL HepG2 Assay for human Retinoid X Receptor alpha (RXRa) (AID 2283012; active = hit-call score of the fitted dose curve at least 0.9, where 1 is the maximum)
# Summary of the method: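 Read-out: fluorescent reporter-transcript fragments quantified by capillary electrophoresis after RT-PCR. Transiently transfected HepG2 cells carrying GAL4-UAS reporters and NR-GAL4 chimeras were exposed to chemical for 24 h; activity scored as increase over DMSO.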
# [15] = BSK_3C_VCAM1: BioMAP Diversity Plus: 3C Assay for Vascular cell adhesion molecule 1 (VCAM1) Biomarker Activity (AID 2282999); details: BioMAP 3C HUVEC, VCAM1 ELISA, cytokine-stimulated; actives raise or lower the signal
# Summary of the method: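 Vascular primary endothelium (human umbilical vein) was exposed to chemicals and assayed 24 h later. VCAM-1 levels came from ELISA, with DMSO serving as baseline for bidirectional fitting.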
# [16] = biological target: Nuclear receptor subfamily 1 group I member 2 (Homo sapiens) (UniProt O75469); experiment: ATG_PXR_TRANS: Attagene TRANS-FACTORIAL HepG2 Assay for human Pregnane X Receptor (PXR) (AID 2283008; active = hit-call score of the fitted dose curve at least 0.9, where 1 is the maximum)
# Summary of the method: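 Transactivation by exogenous PXR–GAL4 fusion measured as reporter transcript induction after 24 h compound treatment of transfected human HepG2 cells. Read-out via RT-PCR and capillary electrophoresis of labelled fragments, fitted upward relative to DMSO.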
# [17] = biological target: human RAR-related Orphan Receptor gamma (RORg), RORC (gene 6097) (UniProt P51449); experiment: ATG_RORg_TRANS: Attagene TRANS-FACTORIAL HepG2 Assay for human RAR-related Orphan Receptor gamma (RORg) (AID 2283011; active = hit-call score of the fitted dose curve at least 0.9, where 1 is the maximum)
# Summary of the method: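 Readout: reporter transcript induction (RT-PCR, fluorescent primer extension, capillary electrophoresis) after 24 h compound exposure of transiently transfected HepG2 cells carrying a RORg-Gal4 chimera and GAL4-UAS reporters; DMSO served as baseline, with increasing signal fitted.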
# [18] = biological target: human Retinoid X Receptor beta (RXRb), RXRB (gene 6257) (UniProt P28702); experiment: ATG_RXRb_TRANS: Attagene TRANS-FACTORIAL HepG2 Assay for human Retinoid X Receptor beta (RXRb) (AID 2283013; active = hit-call score of the fitted dose curve at least 0.9, where 1 is the maximum)
# Summary of the method: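 Read-out: reporter mRNA induction via RT-PCR plus capillary electrophoresis fluorescence, analysed as signal increase relative to DMSO. Cells were human HepG2, transiently transfected with GAL4-UAS reporter constructs and chimeric receptor-Gal4 fusions, dosed for 24 h.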
# [19] = biological target: human RAR-related Orphan Receptor beta (RORb), RORB (gene 6096) (UniProt Q92753); experiment: ATG_RORb_TRANS: Attagene TRANS-FACTORIAL HepG2 Assay for human RAR-related Orphan Receptor beta (RORb) (AID 2283010; active = hit-call score of the fitted dose curve at least 0.9, where 1 is the maximum)
# Summary of the method: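 HepG2, transient MRTU transfection (GAL4-UAS reporters, exogenous NR-Gal4 chimeras); 24 h compound exposure; total RNA → RT-PCR → 6-FAM primer extension → HpaI digest → CE fluorescence. Positive direction vs DMSO baseline.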
# [20] = biological target: human Thyroid Receptor alpha (THRa1), THRA (gene 7067) (UniProt P10827); experiment: ATG_THRa1_TRANS: Attagene TRANS-FACTORIAL HepG2 Assay for human Thyroid Receptor alpha (THRa1) (AID 2283014; active = hit-call score of the fitted dose curve at least 0.9, where 1 is the maximum)
# Summary of the method: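 HepG2 cells transiently transfected with multiplexed GAL4-UAS reporter units for exogenous chimeric THRa1-Gal4; reporter mRNA measured 24 h after dosing by RT-PCR, 6-FAM labelling, HpaI digestion and capillary electrophoresis. Gain-of-signal fitted versus DMSO baseline.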
# human Peroxisome Proliferator-activated Receptor delta (PPARd), PPARD (gene 5467), sequence (Q03181 whole entry, looked up, the tested form may be a part): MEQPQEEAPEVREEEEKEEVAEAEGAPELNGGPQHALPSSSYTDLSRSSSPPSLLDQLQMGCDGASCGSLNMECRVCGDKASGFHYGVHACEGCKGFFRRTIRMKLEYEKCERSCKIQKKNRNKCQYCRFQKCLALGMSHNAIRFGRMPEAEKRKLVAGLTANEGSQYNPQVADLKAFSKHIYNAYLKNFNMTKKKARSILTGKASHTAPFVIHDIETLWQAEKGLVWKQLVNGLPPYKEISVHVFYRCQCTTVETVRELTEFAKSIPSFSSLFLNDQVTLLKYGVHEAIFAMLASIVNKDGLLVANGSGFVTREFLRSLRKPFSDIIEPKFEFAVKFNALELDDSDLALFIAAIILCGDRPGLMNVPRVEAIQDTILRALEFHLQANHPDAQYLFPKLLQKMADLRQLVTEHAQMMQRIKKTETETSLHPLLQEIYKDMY
# human Thyroid Receptor alpha (THRa1), THRA (gene 7067), sequence (P10827 whole entry, looked up, the tested form may be a part): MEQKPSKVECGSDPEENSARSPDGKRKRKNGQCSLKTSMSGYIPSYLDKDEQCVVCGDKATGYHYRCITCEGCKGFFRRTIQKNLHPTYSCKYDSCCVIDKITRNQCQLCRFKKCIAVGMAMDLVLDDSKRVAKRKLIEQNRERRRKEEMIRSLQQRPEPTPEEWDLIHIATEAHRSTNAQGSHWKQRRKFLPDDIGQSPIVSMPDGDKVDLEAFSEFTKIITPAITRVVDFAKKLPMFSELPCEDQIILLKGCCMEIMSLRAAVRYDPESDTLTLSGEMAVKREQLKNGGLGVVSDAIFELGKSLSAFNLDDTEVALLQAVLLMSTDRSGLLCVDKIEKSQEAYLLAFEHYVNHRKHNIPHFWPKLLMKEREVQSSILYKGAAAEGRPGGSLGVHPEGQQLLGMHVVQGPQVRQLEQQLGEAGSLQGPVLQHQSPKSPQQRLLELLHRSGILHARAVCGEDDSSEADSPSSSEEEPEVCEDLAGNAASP
# Peroxisome proliferator-activated receptor gamma (Homo sapiens), sequence (P37231 whole entry, looked up): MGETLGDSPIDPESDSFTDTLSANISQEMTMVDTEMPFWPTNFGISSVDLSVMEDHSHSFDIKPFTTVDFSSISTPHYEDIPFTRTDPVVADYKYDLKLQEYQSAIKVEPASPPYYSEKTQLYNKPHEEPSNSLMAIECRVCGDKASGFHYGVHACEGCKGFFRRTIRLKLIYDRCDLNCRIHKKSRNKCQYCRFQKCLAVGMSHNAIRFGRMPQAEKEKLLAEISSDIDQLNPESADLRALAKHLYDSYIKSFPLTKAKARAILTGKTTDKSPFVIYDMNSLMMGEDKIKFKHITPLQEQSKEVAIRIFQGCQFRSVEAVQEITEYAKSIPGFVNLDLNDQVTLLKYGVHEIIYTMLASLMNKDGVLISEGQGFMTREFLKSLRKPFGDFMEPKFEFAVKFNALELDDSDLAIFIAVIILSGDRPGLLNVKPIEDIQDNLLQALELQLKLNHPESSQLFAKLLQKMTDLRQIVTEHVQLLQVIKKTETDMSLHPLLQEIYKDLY
# Retinoic acid receptor RXR-alpha (Homo sapiens), sequence (P19793 whole entry, looked up, the tested form may be a part): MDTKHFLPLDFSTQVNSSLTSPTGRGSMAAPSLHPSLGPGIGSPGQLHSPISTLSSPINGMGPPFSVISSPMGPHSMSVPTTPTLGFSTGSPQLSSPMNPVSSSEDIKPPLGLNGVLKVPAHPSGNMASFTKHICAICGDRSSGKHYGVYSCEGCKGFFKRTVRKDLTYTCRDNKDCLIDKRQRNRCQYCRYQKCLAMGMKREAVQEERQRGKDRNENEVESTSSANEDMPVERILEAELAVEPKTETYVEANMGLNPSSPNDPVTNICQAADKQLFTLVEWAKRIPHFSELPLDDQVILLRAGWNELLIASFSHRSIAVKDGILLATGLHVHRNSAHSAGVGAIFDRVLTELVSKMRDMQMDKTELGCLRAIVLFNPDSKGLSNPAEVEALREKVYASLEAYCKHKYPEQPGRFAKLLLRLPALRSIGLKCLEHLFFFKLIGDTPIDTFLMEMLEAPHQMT
# human Peroxisome Proliferator-activated Receptor alpha (PPARa), PPARA (gene 5465), sequence (Q07869 whole entry, looked up, the tested form may be a part): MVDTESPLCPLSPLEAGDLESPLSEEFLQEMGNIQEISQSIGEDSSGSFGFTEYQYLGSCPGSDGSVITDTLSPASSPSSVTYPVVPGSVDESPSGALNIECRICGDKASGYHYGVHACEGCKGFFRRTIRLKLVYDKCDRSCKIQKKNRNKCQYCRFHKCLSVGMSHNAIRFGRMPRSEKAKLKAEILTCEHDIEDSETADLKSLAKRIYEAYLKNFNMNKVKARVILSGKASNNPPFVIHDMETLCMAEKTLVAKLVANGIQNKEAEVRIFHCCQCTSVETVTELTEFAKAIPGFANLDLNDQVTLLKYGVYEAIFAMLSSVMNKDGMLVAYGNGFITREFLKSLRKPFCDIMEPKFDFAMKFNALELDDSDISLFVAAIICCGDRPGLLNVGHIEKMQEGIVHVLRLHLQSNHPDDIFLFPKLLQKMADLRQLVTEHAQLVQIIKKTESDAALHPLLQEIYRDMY
# human Retinoic Acid Receptor gamma (RARg), RARG (gene 5916), sequence (P13631 whole entry, looked up, the tested form may be a part): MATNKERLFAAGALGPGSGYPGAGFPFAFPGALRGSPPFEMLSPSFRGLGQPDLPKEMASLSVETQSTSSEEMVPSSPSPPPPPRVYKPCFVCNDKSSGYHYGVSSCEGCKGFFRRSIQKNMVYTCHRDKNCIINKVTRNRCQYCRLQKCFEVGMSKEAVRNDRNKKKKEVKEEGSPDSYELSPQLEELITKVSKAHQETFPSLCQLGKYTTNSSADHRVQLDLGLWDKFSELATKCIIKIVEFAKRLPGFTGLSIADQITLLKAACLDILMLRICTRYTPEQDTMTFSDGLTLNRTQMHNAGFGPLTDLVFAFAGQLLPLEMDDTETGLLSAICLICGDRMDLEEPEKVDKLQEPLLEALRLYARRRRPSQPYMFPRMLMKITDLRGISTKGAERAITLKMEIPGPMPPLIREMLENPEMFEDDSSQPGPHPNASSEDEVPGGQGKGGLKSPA
# Cellular tumor antigen p53 (Homo sapiens), sequence (P04637 whole entry, looked up): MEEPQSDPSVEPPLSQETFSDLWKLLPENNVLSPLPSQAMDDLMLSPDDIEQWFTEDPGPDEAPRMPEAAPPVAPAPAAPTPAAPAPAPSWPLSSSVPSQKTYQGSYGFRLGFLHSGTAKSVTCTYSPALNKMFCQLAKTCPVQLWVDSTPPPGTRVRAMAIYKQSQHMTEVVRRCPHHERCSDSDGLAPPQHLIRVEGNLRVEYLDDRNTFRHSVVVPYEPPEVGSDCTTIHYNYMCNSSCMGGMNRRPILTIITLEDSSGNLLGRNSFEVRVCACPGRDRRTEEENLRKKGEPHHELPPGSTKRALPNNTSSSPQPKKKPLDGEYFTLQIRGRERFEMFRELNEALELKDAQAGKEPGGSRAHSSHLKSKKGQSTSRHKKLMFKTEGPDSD
# Nuclear receptor subfamily 1 group I member 2 (Homo sapiens), sequence (O75469 whole entry, looked up, the tested form may be a part): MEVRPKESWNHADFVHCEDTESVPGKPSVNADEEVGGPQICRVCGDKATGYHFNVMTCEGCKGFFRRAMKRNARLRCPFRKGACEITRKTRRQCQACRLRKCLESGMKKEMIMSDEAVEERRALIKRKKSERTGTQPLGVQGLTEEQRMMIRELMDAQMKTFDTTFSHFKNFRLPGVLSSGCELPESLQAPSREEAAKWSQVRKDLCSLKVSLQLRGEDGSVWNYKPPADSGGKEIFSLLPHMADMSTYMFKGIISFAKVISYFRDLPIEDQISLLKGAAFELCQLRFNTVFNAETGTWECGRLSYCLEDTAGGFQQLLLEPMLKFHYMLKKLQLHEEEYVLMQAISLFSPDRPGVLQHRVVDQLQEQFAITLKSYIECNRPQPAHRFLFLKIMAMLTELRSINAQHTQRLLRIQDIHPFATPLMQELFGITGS
# human Retinoid X Receptor beta (RXRb), RXRB (gene 6257), sequence (P28702 whole entry, looked up, the tested form may be a part): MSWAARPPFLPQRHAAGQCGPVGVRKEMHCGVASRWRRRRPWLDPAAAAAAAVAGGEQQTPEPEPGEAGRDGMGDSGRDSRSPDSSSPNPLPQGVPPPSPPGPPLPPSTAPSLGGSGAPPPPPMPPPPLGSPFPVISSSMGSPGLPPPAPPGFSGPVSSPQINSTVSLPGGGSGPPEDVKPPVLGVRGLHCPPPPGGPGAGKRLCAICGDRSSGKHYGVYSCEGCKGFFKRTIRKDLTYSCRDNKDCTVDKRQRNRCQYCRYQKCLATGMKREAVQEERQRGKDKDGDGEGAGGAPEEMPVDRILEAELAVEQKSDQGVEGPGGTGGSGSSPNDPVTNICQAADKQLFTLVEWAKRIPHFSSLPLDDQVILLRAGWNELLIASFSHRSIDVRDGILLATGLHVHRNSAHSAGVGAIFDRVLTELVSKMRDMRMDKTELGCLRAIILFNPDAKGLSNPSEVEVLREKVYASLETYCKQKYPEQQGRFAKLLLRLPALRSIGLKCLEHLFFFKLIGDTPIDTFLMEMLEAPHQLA
# human RAR-related Orphan Receptor gamma (RORg), RORC (gene 6097), sequence (P51449 whole entry, looked up, the tested form may be a part): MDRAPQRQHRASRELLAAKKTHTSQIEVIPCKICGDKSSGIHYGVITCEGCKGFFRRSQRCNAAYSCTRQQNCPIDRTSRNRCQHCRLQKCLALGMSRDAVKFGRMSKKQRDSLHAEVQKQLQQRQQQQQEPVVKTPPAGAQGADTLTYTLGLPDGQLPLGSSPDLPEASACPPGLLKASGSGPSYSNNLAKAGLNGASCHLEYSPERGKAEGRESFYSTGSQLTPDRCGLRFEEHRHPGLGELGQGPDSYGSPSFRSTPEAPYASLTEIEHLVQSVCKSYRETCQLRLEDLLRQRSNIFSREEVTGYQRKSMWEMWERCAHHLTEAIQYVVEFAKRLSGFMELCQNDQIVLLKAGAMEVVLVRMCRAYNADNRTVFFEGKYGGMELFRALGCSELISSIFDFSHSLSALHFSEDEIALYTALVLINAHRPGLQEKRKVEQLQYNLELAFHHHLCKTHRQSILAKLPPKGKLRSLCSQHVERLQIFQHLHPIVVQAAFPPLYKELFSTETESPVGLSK
structure (smiles),measurement,setting,value
O=c1[nH]c2ccc(S(=O)CCN3CCC(Cc4ccc(F)cc4)CC3)cc2o1 (centres undefined),AC50,[1],76.2 µM (active)
same,AC50,[2],39.4 µM (active)
same,AC50,[3],64.9 µM (active)
same,outcome,[4],inactive
same,outcome,[5],inactive
same,outcome,[6],inactive
same,outcome,[7],inactive
same,outcome,[8],inactive
same,outcome,[9],inactive
same,outcome,[10],inactive
same,outcome,[11],inactive
same,AC50,[12],7.65 µM (active)
same,outcome,[13],inactive
same,outcome,[14],inactive
C=CC(=C)CCC=C(C)C,outcome,[1],inactive
same,outcome,[2],inactive
same,outcome,[3],inactive
same,outcome,[4],inactive
same,outcome,[5],inactive
same,outcome,[6],inactive
same,outcome,[15],inactive
same,outcome,[7],inactive
same,outcome,[10],inactive
same,outcome,[11],inactive
same,AC50,[12],100 µM (active)
same,outcome,[16],inactive
same,outcome,[17],inactive
same,outcome,[18],inactive
CC[C@H](C)C(=O)O[C@H]1C[C@@H](C)C=C2C=C[C@H](C)[C@H](CC[C@@H]3C[C@@H](O)CC(=O)O3)[C@H]21,outcome,[1],inactive
same,AC50,[2],33.4 µM (active)
same,AC50,[3],6.78 µM (active)
same,outcome,[4],inactive
same,AC50,[5],31 µM (active)
same,AC50,[6],18.3 µM (active)
same,AC50,[15],33.7 µM (active)
same,AC50,[7],31.5 µM (active)
same,outcome,[8],inactive
same,AC50,[10],36.8 µM (active)
same,AC50,[11],13.6 µM (active)
same,outcome,[12],inactive
same,outcome,[18],inactive
Nc1ccc(Nc2ccccc2)cc1,outcome,[1],inactive
same,AC50,[2],47.1 µM (active)
same,AC50,[3],32 µM (active)
same,outcome,[4],inactive
same,AC50,[5],0.903 µM (active)
same,outcome,[6],inactive
same,AC50,[7],3.97 µM (active)
same,outcome,[8],inactive
same,outcome,[10],inactive
same,AC50,[11],3.97 µM (active)
same,outcome,[12],inactive
same,outcome,[14],inactive
Nc1cccc(N)c1,outcome,[1],inactive
same,outcome,[2],inactive
same,outcome,[3],inactive
same,outcome,[4],inactive
same,outcome,[5],inactive
same,outcome,[6],inactive
same,outcome,[15],inactive
same,outcome,[7],inactive
same,outcome,[10],inactive
same,outcome,[11],inactive
same,outcome,[16],inactive
same,outcome,[13],inactive
same,outcome,[19],inactive
same,outcome,[17],inactive
same,outcome,[14],inactive
same,outcome,[20],inactive
CCCN(C1CCN(C(=O)C2CCNCC2)CC1)[C@@H]1CCc2ccc(OC)cc2C1,AC50,[1],186 µM (active)
same,AC50,[2],26.2 µM (active)
same,AC50,[3],178 µM (active)
same,AC50,[4],155 µM (active)
same,outcome,[5],inactive
same,outcome,[6],inactive
same,outcome,[7],inactive
same,AC50,[8],146 µM (active)
same,outcome,[9],inactive
same,outcome,[10],inactive
same,outcome,[11],inactive
same,AC50,[12],100 µM (active)
same,outcome,[13],inactive
same,outcome,[14],inactive
same,outcome,[18],inactive
same,outcome,[20],inactive
COC(=O)c1ccccc1O,outcome,[1],inactive
same,outcome,[2],inactive
same,AC50,[3],59.6 µM (active)
same,outcome,[4],inactive
same,outcome,[5],inactive
same,outcome,[6],inactive
same,outcome,[15],inactive
same,outcome,[7],inactive
same,outcome,[9],inactive
same,outcome,[10],inactive
same,outcome,[11],inactive
same,AC50,[16],24.9 µM (active)
same,outcome,[13],inactive
same,outcome,[14],inactive
same,AC50,[18],2.1 µM (active)
CN(C)c1ccc(Cc2ccc(N(C)C)cc2)cc1,AC50,[1],37.9 µM (active)
same,AC50,[2],78.2 µM (active)
same,AC50,[3],56.7 µM (active)
same,outcome,[4],inactive
same,outcome,[5],inactive
same,outcome,[6],inactive
same,outcome,[7],inactive
same,AC50,[9],58.5 µM (active)
same,outcome,[10],inactive
same,AC50,[11],13.4 µM (active)
same,AC50,[12],23.1 µM (active)
same,outcome,[13],inactive
same,outcome,[14],inactive
same,outcome,[20],inactive
